# PubChem BioAssay (Tox21)
# Records with an inconclusive call do not appear. Values without a mark were called inactive. Calls come from the whole dose curve; as a rule, active = well fitted activation curve with a large enough effect in the repeat runs; inconclusive = weak or mixed curves; inactive = no such curve, though single readings can be large or run the other way.
# Experiment: qHTS assay to identify small molecule agonists of the estrogen related receptor signaling pathway with the pleiotropic PPARgamma coactivator (PGC) (AID 1224823)
# Conditions: ERR/PGC reporter cell line, luciferase agonist mode; series mostly up to 46.1 µM; activation: at the top concentration
# Summary of the method: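 In this quantitative high-throughput screen, an 18 h, 37 C treatment of PGC/ERR cells with compounds in DMSO preceded a One-Glo luminescence read taken after 30 min at room temperature.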
# % is set by controls: 0 for no effect and ±100 for the full control effect.
row,SMILES,activation
1,C[C@H](Cc1ccc2c(c1)OC(C(=O)O)(C(=O)O)O2)NC[C@H](O)c1cccc(Cl)c1,4.38%
2,Cn1cnc(CCN)c1,1.07%
3,COC(=O)N1CCN(C(=O)Cc2ccc(Cl)c(Cl)c2)C(CN2CCCC2)C1 (stereo not drawn),15.9%
4,COc1ccc2[nH]cc(CCN)c2c1,-4.42%
5,CC(=O)OCC1=C(C(=O)[O-])N2C(=O)[C@@H](NC(=O)CCC[C@@H](N)C(=O)[O-])[C@H]2SC1.[Zn+2],4.76%
6,CCOC(=O)c1ncn2c1[C@@H]1CCCN1C(=O)c1cc(OC)ccc1-2,-1.8%
7,CCCN1CCc2cc(O)cc3c2[C@H]1Cc1ccc(O)c(O)c1-3,4.55%
8,NCc1cc(=O)[nH]o1,-1.41%
9,O=c1ccc2[nH]cc(C3=CCNCC3)c2[nH]1,-4.33%
10,Oc1ccc2c3c1O[C@H]1c4[nH]c5ccccc5c4C[C@@]4(O)C(C2)N(CC2CC2)CCC314 (stereo partly drawn),-2.03%
11,CNCCc1c[nH]c2ccc(O)cc12,1.35%
12,C[C@H](N)Cc1cccc(C(F)(F)F)c1,12.6%
13,O=C1CCCN1CC#CCN1CCCC1,0.881%
14,Cc1sc2ccccc2c1CC1=NCCN1,1.47%
15,NCC(CP(=O)(O)O)c1ccc(Cl)cc1 (stereo not drawn),4.91%
16,O=C(O)[C@@H]1CCN1,2.22%
17,CN1CCc2cccc(Cl)c2CC1,-0.663%
18,CC[C@@]1(O)C(=O)OCc2c1cc1n(c2=O)Cc2cc3ccccc3nc2-1,-13.1%
19,NC(CCP(=O)(O)O)C(=O)O (stereo not drawn),-0.815%

row,SMILES,activation
1,CC(C)[C@H]1CN[C@H](C(=O)O)[C@H]1CC(=O)O,2.23%
2,CNc1ccc2oc(C[C@H]3O[C@@]4(CC[C@H]3C)O[C@H]([C@H](C)C(=O)c3ccc[nH]3)[C@H](C)C[C@H]4C)nc2c1C(=O)O,-33.5%
3,Cc1[nH]c2ccc(O)cc2c1CCN,-4.67%
4,NC(N)=Nc1ccc2[nH]c3c(c2c1)C[C@@]1(O)[C@H]2Cc4ccc(O)c5c4[C@@]1(CCN2CC1CC1)[C@H]3O5,6.8%
5,Clc1ccc(N2CC3CCC(C2)N3)nn1,2.85%
6,Nc1ccc(CCN2CCN(c3cccc(C(F)(F)F)c3)CC2)cc1,-10%
7,C[N+]1(C)CCc2cc3c(cc2[C@H]1[C@@H]1OC(=O)c2c1ccc1c2OCO1)OCO3,-3.35%
8,COc1cc(C(O)CN)ccc1O (stereo not drawn),4.22%
9,c1ccc2c(N3CCNCC3)cccc2c1,1.15%
10,CC(=O)NBr,2.44%
11,CN1CCC(c2c[nH]c3ccc(O)cc23)CC1,-2.22%
12,CCCN(CCC)[C@@H]1CCc2ccc(O)cc2C1,-0.453%
13,CC(C)CC(NP(=O)(O)O[C@@H]1O[C@@H](C)[C@H](O)[C@@H](O)[C@H]1O)C(=O)NC(Cc1c[nH]c2ccccc12)C(=O)O (stereo partly drawn),2.02%
14,CCCN(CCC)[C@@H]1CCc2cccc(O)c2C1,-1.2%
15,CCCN(CCC)[C@H]1CCc2c(F)ccc(O)c2C1,2.29%
16,COc1ccc2c(c1)C13CCCCC1C(C2)N(C)CC3 (stereo not drawn),-9.13%
17,O=C1/C(=C/c2ccccc2)C[C@@]2(O)[C@H]3Cc4ccc(O)c5c4[C@@]2(CCN3CC2CC2)[C@H]1O5,-35%
18,N[C@@H](Cn1oc(=O)[nH]c1=O)C(=O)O,-1.43%
19,CC(C)(O)[C@@H]1[C@H]2OC(=O)[C@@H]1[C@]1(O)C[C@H]3O[C@]34C(=O)O[C@H]2[C@]14C (tested in a mixture with another compound),1.26%
